Compounds with a hit are over-represented: about 22% of the library has one in this group of screens.
Pf growth 96h: Primary qHTS for delayed death inhibitors of the malarial parasite plastid, 96 hour incubation; 6.9% of 320,000 active; P. falciparum luciferase reporter growth, 96 h; Potency, µM (titrated, usually from 28.7 µM), inactives show at the top dose activity change, negative = inhibition, most hits filed as inhibitors; note: potency is the fitted concentration of half-maximal effect; % is set by controls: 0 for no effect and ±100 for the full control effect
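Infected RBCs, 2% Hct / 0.05% parasitemia final; luciferase-reporter P. falciparum; cpd 96 h, 37 C, 5% CO2; luciferase detection reagent; luminescence.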
Shiga inhibitor: A qHTS for Small Molecule Inhibitors of Shiga Toxin; AID 2315, 2010; inhibition, % at 38.7 µM; Vero cells, Shiga toxin protein synthesis inhibition reporter; 9.2% of 290,000 active; in the data active = inhibition mostly above about 28%, no sharp cut-off; inactive = mostly below about 43%; note: 0% is about no effect
LmPK inh: qHTS Assay for Inhibitors of Leishmania Mexicana Pyruvate Kinase (LmPK); purified LmPK, Kinase-Glo ATP luminescence, 1 h; Potency, µM (titrated, usually from 57.5 µM), for inactives: at the top dose activity change, negative = inhibition, actives largely listed as inhibitors; Q27686; 0.37% of 290,000 active; AID 1721, 2009; note: potency is the fitted concentration of half-maximal effect; % is set by controls: 0 for no effect and ±100 for the full control effect
Target sequence (Q27686 whole entry, looked up): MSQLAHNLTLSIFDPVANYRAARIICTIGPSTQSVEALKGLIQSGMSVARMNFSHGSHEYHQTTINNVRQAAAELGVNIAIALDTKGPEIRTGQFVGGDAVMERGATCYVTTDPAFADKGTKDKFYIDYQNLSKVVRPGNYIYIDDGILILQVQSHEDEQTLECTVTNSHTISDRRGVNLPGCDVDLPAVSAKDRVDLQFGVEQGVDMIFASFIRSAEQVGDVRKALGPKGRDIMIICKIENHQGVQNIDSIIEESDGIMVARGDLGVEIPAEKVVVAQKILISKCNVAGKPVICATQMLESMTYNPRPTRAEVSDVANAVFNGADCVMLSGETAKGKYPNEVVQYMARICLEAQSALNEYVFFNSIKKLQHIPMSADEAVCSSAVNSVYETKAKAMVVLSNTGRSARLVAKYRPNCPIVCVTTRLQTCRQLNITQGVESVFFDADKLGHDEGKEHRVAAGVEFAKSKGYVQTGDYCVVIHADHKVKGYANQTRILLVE
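Pyruvate kinase activity monitored as ATP production (luciferase luminescence). Conditions: 0.1 nM enzyme, 0.5 mM PEP, 0.1 mM ADP, 1 h, RT; normalized against uninhibited and no-enzyme wells.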
Pf growth 48h: Primary qHTS for delayed death inhibitors of the malarial parasite plastid, 48 hour incubation. 5.9% of 310,000 active. Potency, µM (highest dose often 28.7 µM), without a hit: at the top dose activity change, negative = inhibition, hits mostly inhibitors. P. falciparum luciferase growth in erythrocytes, 48 h; note: potency is the fitted concentration of half-maximal effect; % is set by controls: 0 for no effect and ±100 for the full control effect
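First compound was added to culture medium, then infected red cells at 0.1% parasitemia and 2% hematocrit (final). After incubation at 37 C under 5% CO2, luciferase detection reagent was dispensed and light output recorded.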
CHX counter: Cycloheximide Counterscreen for Small Molecule Inhibitors of Shiga Toxin | cell reporter, cycloheximide protein synthesis inhibition counterscreen | max response, % | 12% of 300,000 active; in the data active = max response mostly above about 13%, no sharp cut-off; inactive = mostly below about 14%; note: read at 38.3 µM for the half of the compounds with a filed dose; 0% is about no effect
Starred values were filed as active, the others as inactive; ? = inconclusive; · = not tested or not shown; + = active, no number; [ ] = another dose, or the depositor's remark. Unless noted, calls come from the whole dose curve; as a rule, active = well fitted inhibition curve with a large enough effect; inconclusive = small, poorly fitted or top-dose-only effect, or another doubt; inactive = no such curve, though single readings can be large or run the other way.

SMILES	Pf growth 96h	Shiga inhibitor	LmPK inh	Pf growth 48h	CHX counter
Cc1ccsc1/C=N/Nc1nc2ccccc2[nH]1	?	+	14.1µM*	?	43.5*
NCCCC[C@H](NC(=O)[C@@H]1CCCN1C(=O)[C@H](CO)NC(=O)[C@H](CC(=O)O)NC(=O)CNC(=O)[C@H](CCCN=C(N)N)NC(=O)CN)C(=O)O	·	-5.5	·	·	-1.0
O=C(OC(C(=O)NC1CCCCC1)c1ccccc1F)c1ccco1 (centres undefined)	-15.8%	-8.1	-5.4%	14.7%	8.2
CCCCNC(=O)CCn1c(=O)c2ccccc2n(CC(=O)NCCc2ccc(OC)c(OC)c2)c1=O	-13.1%	-15.0	0.1%	9.5%	0.7
COc1ccc(CCn2c(=N)c(C(=O)NCCN3CCOCC3)cc3c(=O)n4cccc(C)c4nc32)cc1OC	0.415µM*	-4.3	6.3%	0.738µM*	-8.4
c1cncc(Nc2nc(-c3ccncc3)cs2)c1	·	-5.0	1.1%	-7.6%	0.6
COc1cc(SC)ccc1C(=O)Nc1cccc(C)n1	5.1%	83.8*	-11.4%	88.0%	33.1*
C=CCN1C(c2ccc(Br)cc2)=CS/C1=C(/C#N)c1nnc(N2CCOCC2)n1-c1ccccc1	?	6.1	-1.1%	?	6.6
Cc1cc(C)nc(SCC(=O)N/N=C/c2cc(C)n(-c3ccccc3C)c2C)n1	?	14.1	3.6%	5.22µM*	-2.2
O=C(/C=C/c1ccc(O)c(O)c1)OC1C(O)CC(OC(=O)/C=C/c2ccc(O)c(O)c2)(C(=O)O)CC1O (centres undefined)	23.6%	1.4	2µM*	31.2%	13.4
CCCCc1nnc(NC(=O)C2CC(=O)N(Cc3ccccc3)C2)s1 (centres undefined)	10.4µM*	-5.3	-2.8%	?	-3.0
COc1cccc(/C=C2\SC(=O)N(CC(=O)NC3CCS(=O)(=O)C3)C2=O)c1 (centres undefined)	?	8.2	12.0%	?	10.5
CCC1CCCCN1CCCNC(=O)CN1C(=O)COc2ccccc21 (centres undefined)	90.9%	-9.4	-0.1%	6.6%	-2.0
O=C(CSc1ncn[nH]1)Nc1nc(-c2ccccc2)ns1	·	49.4*	3.7%	102.3%	34.1*
Cc1ccc(CNS(=O)(=O)N(C)C)cc1	·	-6.0	5.3%	6.9%	-2.6
Cc1cc(C)c2[nH]c(=O)c(C(c3nnnn3CC3CCCO3)N3CCCC(C)C3)cc2c1 (centres undefined)	·	-6.4	-1.5%	14.7µM*	-2.6
COc1cc(/C=N/Nc2nc3ccccc3[nH]c2=O)ccc1O	?	16.8*	-6.3%	?	19.5
COCC1CCN(Cc2nc(-c3cccs3)no2)C1 (centres undefined)	?	17.3	3.0%	-0.9%	5.7
Cc1nn(Cc2ccccc2Cl)c2sc(C(=O)Nc3nccs3)cc12	?	22.4	3.4%	?	-4.6
CCOc1ccc(OCCC(=O)OCC(=O)NC2CCCC2)cc1	-20.1%	·	·	-13.2%	·
COc1ccc(CNC(=O)COC(=O)CN2C(=O)NC3(CCCC3)C2=O)cc1	40.3%	·	·	?	·
CC(C)n1c(O)c(N=NC(=O)C2COc3ccccc3O2)c2ccccc21 (centres undefined)	139.4%	-4.4	0.2%	?	7.8
CC1CCc2cc(F)ccc2N1C(=O)C1(C)CC1(Cl)Cl (centres undefined)	·	-10.2	0.9%	-26.5%	1.1
COCCn1c(Sc2nc(C)cs2)nc2c1c(=O)[nH]c(=O)n2C	13.1µM*	19.1	-2.9%	-21.9%	-4.6
CCCCN(C)CC(O)Cn1cc(/C=C/C(=O)c2ccc(C)cc2)c2ccccc21 (centres undefined)	-8.1%	2.9	-3.7%	9.28µM*	-0.3
Cn1c2ccccc2c2nnc(NN)nc21	8.4%	24.8	-14.5%	-17.5%	-1.4
Cc1cc(C)cc(C(=O)N(CCc2ccccc2)C2CC3CCC(C2)N3C)c1 (centres undefined)	?	-19.5	2.5%	0.0%	-3.0
CCc1ccc(-c2cc(C(=O)N3N=C(C(F)F)CC3(O)C(F)F)c3ccccc3n2)cc1 (centres undefined)	?	88.9*	5.4%	?	28.3*
C/C(=N\N=C(N)N)c1ccc(Cl)cc1Cl	0.0%	-15.9	0.0%	0.0%	-4.0

Source: PubChem BioAssay
